About 83,000 compounds went through this panel and 20% of them were active in at least one assay; those are over-represented in the sample as a whole.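 Single-concentration screen, 48 h exposure, 96-well plates. Endpoint: percent growth. Below 10 = active.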 A number with no mark means an inactive call. Calls of active or inactive are those of the source.

In one assay the test system is OVCAR-8 ovarian. Kind of assay: NCI-60 one-dose screen, 48 h (100 = growth as untreated, 0 = no growth, -100 = all killed). The settings on record: 10 µM unless noted.
As to `Nc1ccc2c(c1Br)Cc1ccccc1-2`, the growth is 98.6%.

With `CC1C(C)N(C(=O)CCl)c2ccccc2N1C(=O)CCl` (stereo unspecified), the growth was -20.8% (active).

On to `Nc1ccccc1-c1ccn[nH]1`, for which the growth was 103%.

With `O=C1OC2(c3ccccc31)c1ccccc1-c1ccccc12`, the growth was 101%.

As for `Nc1ccc2c(c1)C(=O)c1cc(Cl)c(Cl)cc1-2`, the growth was 92.3%.

With `N#CC1c2ccccc2C=CN1C(=O)N(c1ccccc1)c1ccccc1` (stereo unspecified), the growth was 76%.

As for `Nc1ccc(N=Nc2ccccc2)cc1[N+](=O)[O-]`, the growth was 94.7%.

Regarding `COc1ccc(C2CC(c3ccc4c(c3)OCO4)=NN2C=O)cc1` (stereo unspecified), the growth was 106%.

In the case of `CC(=O)Nc1c(Cl)cc2c(c1Cl)Cc1cc([N+](=O)[O-])ccc1-2`, the growth was 77.7%.

`Cc1cccc2nnc(-c3ccccc3)n12`: the growth is 109%.

`Cc1cc(-c2ccccc2)cc(C)n1`: the growth is 106%.

As for `Nc1ccc2c(c1)Cc1cc(Cl)c(Cl)cc1-2`, the growth was 86.4%.

With `CCN(CC)CCCCCCCNc1c2ccc(Cl)cc2nc2ccc(OC)cc12`, the growth is -41.8% (active).

In the case of `O=[N+]([O-])c1ccc(N=Nc2c(Cl)cc(O)cc2Cl)cc1`, the growth is 6.5% (active).

As for `O=C(O)CNC(=O)C1(N2C(=O)c3ccccc3C2=O)CCCC1`, the growth is 104%.

Consider `O=C1N=C(N2CCOCC2)S/C1=C\c1cn(-c2ccccc2)nc1-c1ccccc1`, for which the growth was 69.9%.

For the compound `C(=C1c2ccccc2-c2ccccc21)c1ccccn1`, the growth is 93.4%.

With `O=C(Nc1ccccc1S)c1ccccc1`, the growth is 105%.

For a further assay, the system named is OVCAR-5 ovarian. The description is as above. The settings on record: 10 µM unless noted.
Turning to `O=c1ncc(-c2ccc(C(F)(F)F)cc2)c(NC2CCCCCC2)[nH]1`, the growth was 91.3%.

For the compound `NS(=O)(=O)N(c1cc(C(F)(F)F)cc(C(F)(F)F)c1)C1CCN(Cc2ccc(C(F)(F)F)cc2)CC1`, the growth was 38.6%.

On to `Nc1ccc2c(c1Br)Cc1ccccc1-2`, for which the growth was 94.6%.

As for `CC1C(C)N(C(=O)CCl)c2ccccc2N1C(=O)CCl` (stereo unspecified), the growth is -77.5% (active).

With `Nc1ccccc1-c1ccn[nH]1`, the growth was 83%.

As for `O=C1OC2(c3ccccc31)c1ccccc1-c1ccccc12`, the growth was 88.4%.

For `O=C(c1ccc(Cl)cc1)c1ccc(Cl)cc1`, the growth is 88.7%.

As to `Nc1ccc2c(c1)C(=O)c1cc(Cl)c(Cl)cc1-2`, the growth was 95.9%.

Turning to `COc1cc(/C(Cl)=C/C=C/C(=O)c2c(C)[n+]([O-])c3ccc(Cl)cc3[n+]2[O-])cc(OC)c1OC`, the growth is 81.8%.

For the compound `CCSc1ncc(Br)c(Sc2nc(N)nc3nc[nH]c23)n1`, the growth is 72.3%.

Take `O=C1/C(=C/c2ccccc2O)C(=S)SN1Cc1ccco1`: the growth was 102%.

As for `N#CC1c2ccccc2C=CN1C(=O)N(c1ccccc1)c1ccccc1` (stereo unspecified), the growth was 107%.

`COc1ccc2[nH]c(=O)c(CNc3ccc(Nc4nccc(-c5ccc(Cl)cc5)n4)cc3)cc2c1`: the growth was 103%.

Regarding `Nc1ccc(N=Nc2ccccc2)cc1[N+](=O)[O-]`, the growth was 110%.

For the compound `COc1ccc(C2CC(c3ccc4c(c3)OCO4)=NN2C=O)cc1` (stereo unspecified), the growth is 110%.

For the compound `CC(=O)Nc1c(Cl)cc2c(c1Cl)Cc1cc([N+](=O)[O-])ccc1-2`, the growth is 117%.

As to `Cc1ncc(C(=O)Nc2ccc(CN3CCN(C)CC3)c(C(F)(F)F)c2)cc1C#Cc1cncc2ncccc12`, the growth is 69%.

On to `Cc1cccc2nnc(-c3ccccc3)n12`, for which the growth is 107%.

With `Cn1ccnc1C(=O)/C=C/c1ccc(C(=O)Nc2nc3ccccc3[nH]2)cc1`, the growth was 59.9%.

In the case of `Cc1cc(-c2ccccc2)cc(C)n1`, the growth was 108%.

With `Cc1cn(C(C=O)OC(C=O)CO)c(=O)[nH]c1=O` (stereo unspecified), the growth is 111%.

On to `COc1cc(-c2nc3nc4sc(C)c(C)c4c(=O)n3[nH]2)cc(OC)c1OC`, for which the growth was 96.4%.

Turning to `Nc1ccc2c(c1)Cc1cc(Cl)c(Cl)cc1-2`, the growth is 82.6%.

As to `CCN(CC)CCCCCCCNc1c2ccc(Cl)cc2nc2ccc(OC)cc12`, the growth is -8.18% (active).

On to `O=C(Nc1nc(-c2ccc(Cl)cc2)cs1)c1cc(-c2ccc(Br)cc2)nc2ccc(Cl)cc12`, for which the growth is 106%.

As to `Cc1ccc(C(NC(=O)c2ccccc2)c2ccc3cccnc3c2O)cc1` (stereo unspecified), the growth was 44.8%.

`O=[N+]([O-])c1ccc(N=Nc2c(Cl)cc(O)cc2Cl)cc1`: the growth was 25.3%.

In the case of `N#Cc1ncc(-c2ccc(C(F)(F)F)cc2)c(NC2CCCCCC2)n1`, the growth is 38.8%.

In the case of `O=C(O)CNC(=O)C1(N2C(=O)c3ccccc3C2=O)CCCC1`, the growth is 101%.

`O=[N+]([O-])c1ccc2[nH]cc(-c3c4ccccc4cc4[nH]c5ccc([N+](=O)[O-])cc5c34)c2c1`: the growth is 67.8%.

In the case of `COCCCNS(=O)(=O)c1ncnc2nc[nH]c12`, the growth was 100%.

Turning to `O=C1Nc2ccc(Cl)cc2/C1=C/c1cccs1`, the growth was 110%.

As for `O=C(COc1ccc(/C=C2\Cc3ccccc3C2=O)cc1)c1ccc(Cl)cc1`, the growth was 102%.

As to `N=C1c2nc3n(c2C(=O)c2nc4n(c21)CCCCC4)CCCCC3`, the growth was 123%.

For `O=C1N=C(N2CCOCC2)S/C1=C\c1cn(-c2ccccc2)nc1-c1ccccc1`, the growth was 109%.

On to `CCOC(=O)c1sc(NC(=O)COc2cccc(/C=C3\Cc4ccc(Cl)cc4C3=O)c2)nc1C`, for which the growth is 101%.

For the compound `C(=C1c2ccccc2-c2ccccc21)c1ccccn1`, the growth was 87.3%.

Take `O=C(Nc1ccccc1S)c1ccccc1`: the growth is 123%.
